This is a sample that favours compounds with a hit; in the whole collection about 19% have one here.
TDP1 cell CPT: qHTS for Inhibitors of human tyrosyl-DNA phosphodiesterase 1 (TDP1): qHTS in cells in presence of CPT; chicken DT40 Tdp1-/-;hTDP1 cells + 20 nM CPT, ATP luminescence, 48 h; Potency, µM (top dose mostly 46.2 µM), inactives show top-dose activity change, negative = growth inhibition, most hits filed as inhibitors; actives 12% (n = 420,000); AID 686979, 2013; note: nearly all actives have a fitted effect of over 55% in size
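Chicken DT40 Tdp1-/- cells complemented with human TDP1, 400 cells/well, exposed to compounds plus 20 nM camptothecin for at least 48 h at 37 C; viability read as ATP content by CellTiter-Glo luminescence.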
RORgamma inh: qHTS for inhibitors of ROR gamma transcriptional activity; Nuclear receptor ROR-gamma (Mus musculus), P51450; Drosophila S2 Gal4-RORgamma UAS-luciferase reporter, 20 h; Potency, µM (doses to about 53.6 µM), without a hit: top-dose activity change, negative = inhibition, hits mostly inhibitors; actives 5.4% (n = 310,000); note: nearly all actives have a fitted effect of over 60% in size
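Stable Schneider cell line, Gal4 DNA-binding domain fused to ROR gamma, UAS-luciferase. Cmpd 1 hr RT → CuSO4 700 uM final → 20 hr RT → luciferase reagent 10 min → luminescence.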
TDP1 inh: qHTS Assay for Inhibitors of Tyrosyl-DNA Phosphodiesterase (TDP1); Tyrosyl-DNA phosphodiesterase 1 (Homo sapiens), Q9NUW8; recombinant TDP1, AlphaScreen DNA substrate cleavage; Potency, µM (titrated, usually from 130 µM), for the others: top-dose activity change, negative = inhibition, hits mostly inhibitors; AID 485290, 2010; actives 0.28% (n = 350,000); note: nearly all actives have a fitted effect of over 40% in size
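Compounds were preincubated with Tdp1 (1 nM final) for 15 min at room temperature before substrate (15 nM final) started a 5 min reaction; beads (10 ug/ml final) were then added for 10 min before AlphaScreen detection.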
TDP1 cell noCPT: qHTS for Inhibitors of human tyrosyl-DNA phosphodiesterase 1 (TDP1): qHTS in cells in absence of CPT. actives 15% (n = 420,000). Potency, µM (top dose mostly 46.2 µM), for the others: at the highest dose activity change, negative = growth inhibition, usual class: inhibitors. DT40 Tdp1-/- hTDP1 cells, no CPT, ATP luminescence, 48 h; note: nearly all actives have a fitted effect of over 55% in size
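Chicken DT40 Tdp1-/- cells complemented with human TDP1, screened without camptothecin (DMSO vehicle only), 400 cells/well. Compounds pin-transferred, cells incubated at 37 °C for at least 48 hr. Growth read as ATP-dependent luminescence (CellTiter-Glo, 30 min at RT).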
VP16 counter: VP16 counterscreen qHTS for inhibitors of ROR gamma transcriptional activity; Drosophila S2 Gal4-VP16 UAS-luciferase, luminescence, 20 h; Potency, µM (series often up to 53.6 µM), for inactives: at the highest dose activity, negative = inhibition, most hits filed as inhibitors; actives 3.5% (n = 310,000); AID 2546, 2010;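 note: Gal4-VP16 expression switched on by copper sulfate through the metallothionein promoter; nearly all actives have a fitted effect of over 50% in size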
* hit, by the source's call; ? = inconclusive; . = not tested or not shown; [ ] = dose if it differs, or a comment. Calls come from the whole dose curve; as a rule, active = well fitted curve in the direction sought with a large enough effect; inconclusive = small, poorly fitted or top-dose-only effect, or another doubt; inactive = no such curve, though single readings can be large; an effect the other way counts as inactive or inconclusive. % is set by controls: 0 for no effect and ±100 for the full control effect; potency is the fitted concentration of half-maximal effect.

SMILES	TDP1 cell CPT	RORgamma inh	TDP1 inh	TDP1 cell noCPT	VP16 counter
Cc1cc(C(F)(F)F)nc(-n2cc(-c3cccc(N)c3)nn2)n1	-1.5%	-3.4%	.	-27.6%	5.4%
CCN(CC)S(=O)(=O)c1cccc(C(=O)OCC(=O)C23CC4CC(CC(C4)C2)C3)c1	?	0.4%	7.0%	23.1µM*	6.6%
O=C(NCCC(=O)N1CCN(Cc2c(F)cccc2Cl)CC1)c1ccc(Cl)cc1	?	.	0.6%[56.1 µM]	?	.
O=C(CCNC(=O)C1CCN(S(=O)(=O)c2ccccc2)CC1)NCc1ccc(Cl)cc1Cl	20.6µM*	41.1%	4.6%	?	-6.5%
CN=c1scc(C)n1/N=C/c1ccc(O)cc1O	?	0.631µM*	8.2%	?	1.26µM*
COc1ccc(CN2C(=O)C(CC(=O)NCCCCc3ccccc3)CC(C(=O)N3CCCCCC3)=C2C)cc1 (centres undefined)	20.9µM*	.	.	20.9µM*	.
CCCc1ccc(O)c(N=Cc2cc(Br)cc(OCC)c2O)c1	3.66µM*	7.08µM*	7.9%	2.59µM*	12.6µM*
O=C(CSCC(=O)OCn1nnc2ccccc2c1=O)Nc1ccc(Cl)cc1	20.6µM*	29.6%	2.0%	?	6.5%
Cc1sc(NC(=O)c2ccco2)c(C(c2cccnc2)N2CCN(CCO)CC2)c1C (centres undefined)	-29.1%	3.8%	2.5%	0.2%	-7.5%
COCCN1C2=C(C(=O)CC(C)(C)C2)C(c2ccc(O)c(OC)c2)C2=C1CC(C)(C)CC2=O	-0.3%	-36.6%	.	-14.5%	3.5%
COc1ccc2c(Cn3cnc4cc([N+](=O)[O-])ccc4c3=O)cc(=O)oc2c1	5.17µM*	16.9%	2.7%	6.51µM*	-2.1%
CC(=O)c1ccc(OC2(C)CCN(Cc3ccc4ccccc4c3)C2)cc1 (centres undefined)	-22.2%	.	.	?	.
CCCNC(=O)/C(C#N)=C1\N=C(NC(=O)c2ccco2)c2ccccc21	16.4µM*	-89.7%	1.7%	?	?
COc1ccc(OCCOC(=O)CNC(=O)c2ccc(C)cc2)cc1	8.1%	.	.	8.3%	.
CC(=O)N1c2c(cc(Br)cc2S(=O)(=O)N2CCOCC2)CC1C (centres undefined)	-3.6%	?	2.1%	-12.0%	-0.4%
O=C(COC(=O)C1CC(O)CN1S(=O)(=O)c1ccc(Cl)cc1)c1ccccc1Cl (centres undefined)	-0.1%	27.4%	0.0%	-6.6%	24.2%
COc1cccc(CCNC(=O)c2c(O)nc3cc(C)ccn3c2=O)c1	4.5%	.	3.9%	14.0%	.
CCOC(=O)N1CCC(NC(=O)c2ccc3c(c2)N=C(CC)c2ccccc2S3)CC1	?	?	4.7%	?	-2.2%
CC1CC(C)CN(C(=O)CNC(=O)c2sc3ccccc3c2Cl)C1 (centres undefined)	?	.	-4.3%	23.1µM*	.
COc1ccc2cc(C(=O)NCc3ccco3)c(=Nc3ccc(C(=O)O)cc3)oc2c1	?	1.12µM*	2.1%	?	2.82µM*
CN(C)c1ccccc1C(=O)N1CCCC(Nc2ccc(F)cc2)C1 (centres undefined)	-15.4%	18.4%	5.5%	3.0%	7.9%
CCOc1ccc(CN(C)CC(=O)Nc2ccc(N3CCOCC3)cc2)cc1OC	3.8%	29.8%	1.9%	1.7%	-3.8%
Cc1cccc(NC(=O)c2ccc(S(=O)(=O)N3CCCCCC3)cc2)n1	-3.6%	.	-2.6%	13µM*	.
O=C(Nc1nc(-c2ccccn2)cs1)C1CC1	23.1µM*	15.8µM*	5.3%	18.4µM*	?

Assay outcomes: PubChem, National Center for Advancing Translational Sciences (NCATS)
